Among the test systems are NCI-H23 lung; NCI-H226 lung; NCI-H322M lung; HOP-62 NSCLC; NCI-H460 lung; HOP-92 NSCLC; NCI-H522 lung; A549/ATCC NSCLC; 786-0 renal; COLO 205 colon; DU-145 prostate; K-562 leukemia; MALME-3M melanoma; MDA-MB-231 breast; RXF 393 renal; SF-268 CNS; SF-295 CNS; SF-539 CNS; UACC-257 melanoma; M14 melanoma.
Assay in all cases: NCI-60 one-dose screen, 48 h (100 = growth as untreated, 0 = no growth, -100 = all killed)
Common to all, as to conditions: 10 µM unless noted

Compounds without any hit were thinned out: in the full panel of roughly 83,000, 20% have a hit.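 The endpoint reported here, percent growth, reads 100 for growth as untreated, 0 for no net growth and -100 for all cells dead.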 Values without a mark were called inactive. Calls of active or inactive are those of the source. Rule for the calls: active = growth percent below 10; inactive = the rest.

In the case of `COc1cc(-c2nc3ccccc3s2)ccc1NC(=O)COc1ccc(Cl)cc1`, the growth is 38.3% with NCI-H23 lung; 60% in the assay on NCI-H226 lung; 71% with NCI-H322M lung; 29.1% with HOP-62 NSCLC; 13.4% in the assay on NCI-H460 lung; 8.1% (active) in the assay on HOP-92 NSCLC. The growth in the assay on NCI-H522 lung is 38.6%; in the assay with A549/ATCC NSCLC, 49.2%; in the assay on 786-0 renal it was 16.8%; in the assay with COLO 205 colon, 52.8%; with DU-145 prostate it was 82.1%; with K-562 leukemia, 74.9%. The growth in the assay on MALME-3M melanoma is 48.3%; in the assay with MDA-MB-231 breast it was 45.9%; in the assay on RXF 393 renal, 66.3%; in the assay with SF-268 CNS, 29.4%; with SF-295 CNS, 29%; in the assay on SF-539 CNS, 26.7%. Also, the growth in the assay with UACC-257 melanoma was 85.3%; in the assay on M14 melanoma, 60%.

As for `CSc1nc2sc3c(c2c(=O)n1-c1ccc(C(C)C)cc1)CCC(=O)C3`, the growth with NCI-H23 lung was -1.79% (active); in the assay on NCI-H226 lung it was 65.6%; in the assay on NCI-H322M lung it was 31.6%; in the assay with HOP-62 NSCLC, 15.2%; with NCI-H460 lung, 1.54% (active); in the assay with HOP-92 NSCLC, -18.2% (active). Also, the growth in the assay with NCI-H522 lung was -75.3% (active); in the assay with A549/ATCC NSCLC, 67.9%; in the assay with 786-0 renal it was 18.7%; with COLO 205 colon, -67.7% (active); in the assay with DU-145 prostate, 40.5%; in the assay on K-562 leukemia, 2.37% (active). The growth was 2.52% (active) with MALME-3M melanoma; -17.1% (active) in the assay on MDA-MB-231 breast; -2.94% (active) with RXF 393 renal; 18.9% in the assay on SF-268 CNS; 4.21% (active) with SF-295 CNS; -22.1% (active) in the assay with SF-539 CNS. Moreover, the growth in the assay with UACC-257 melanoma was 84.7%; with M14 melanoma it was 10.1%.

On to `O=C1NC(=O)C(CC(=O)n2c(-c3ccccc3)nc3ccccc32)C(=O)N1`, for which the growth in the assay on NCI-H23 lung was 97.4%; in the assay with NCI-H226 lung it was 97.7%; in the assay on NCI-H322M lung it was 100%; in the assay with HOP-62 NSCLC, 94.4%; in the assay with NCI-H460 lung, 102%; with HOP-92 NSCLC it was 97.5%. The growth with NCI-H522 lung is 93%; in the assay on A549/ATCC NSCLC, 101%; in the assay on 786-0 renal, 99.7%; in the assay with COLO 205 colon it was 118%; in the assay on DU-145 prostate, 108%; in the assay on K-562 leukemia, 106%. In addition, the growth is 116% in the assay on MALME-3M melanoma; 98.9% in the assay on MDA-MB-231 breast; 101% in the assay with RXF 393 renal; 99% in the assay with SF-268 CNS; 97.3% in the assay on SF-295 CNS; 95.1% with SF-539 CNS. Further, the growth is 112% with UACC-257 melanoma and 108% in the assay on M14 melanoma.

Take `CSc1ncnc2c1ncn2C1CCCO1` (stereo not given): the growth in the assay with NCI-H23 lung was 96.1%; with NCI-H226 lung, 90.1%; in the assay on NCI-H322M lung, 90.9%; in the assay with HOP-62 NSCLC it was 99.7%; in the assay on NCI-H460 lung, 105%; in the assay on HOP-92 NSCLC, 141%. The growth in the assay on NCI-H522 lung is 121%; in the assay on A549/ATCC NSCLC, 106%; in the assay on 786-0 renal, 104%; with COLO 205 colon, 119%; in the assay with DU-145 prostate it was 127%; in the assay on K-562 leukemia, 91.2%. Also, the growth in the assay with MALME-3M melanoma is 93.6%; with MDA-MB-231 breast it was 110%; in the assay on RXF 393 renal, 131%; in the assay on SF-268 CNS it was 115%; with SF-295 CNS, 104%; with SF-539 CNS, 103%. Further, the values for the growth with UACC-257 melanoma and with M14 melanoma were 124% and 109%, respectively.

Take `O=C(O)c1cn(C2CC2)c2cc(N3CCN(Cc4nc5c(cnn5-c5ccc([N+](=O)[O-])cc5)c(=O)[nH]4)CC3)c(F)cc2c1=O`: the growth in the assay on NCI-H23 lung is 101%; with NCI-H226 lung, 94.8%; in the assay on NCI-H322M lung, 99.1%; with HOP-62 NSCLC, 103%; in the assay on NCI-H460 lung, 105%; with HOP-92 NSCLC, 112%. The growth in the assay on NCI-H522 lung is 95%; in the assay on A549/ATCC NSCLC, 102%; in the assay with 786-0 renal, 98.9%; in the assay with COLO 205 colon it was 112%; in the assay on DU-145 prostate it was 110%; with K-562 leukemia, 92.6%. The growth was 98.1% in the assay with MALME-3M melanoma; 92.4% in the assay on MDA-MB-231 breast; 107% with RXF 393 renal; 96.4% with SF-268 CNS; 105% with SF-295 CNS; 97.8% in the assay on SF-539 CNS. Besides, the growth in the assay on UACC-257 melanoma was 106%; in the assay with M14 melanoma, 102%.

Consider `CC#CC#Cc1cccc(=O)o1`, for which the growth in the assay on NCI-H23 lung was 40.4%; in the assay with NCI-H226 lung, 74.4%; in the assay on NCI-H322M lung, 50.3%; in the assay on HOP-62 NSCLC, 110%; in the assay on NCI-H460 lung, 83.5%; with HOP-92 NSCLC, 35.3%. Further, the growth was 59.2% in the assay with NCI-H522 lung; 104% in the assay on A549/ATCC NSCLC; 83.5% with 786-0 renal; 46.8% in the assay on COLO 205 colon; 100% in the assay on DU-145 prostate; 73.8% with K-562 leukemia. The growth in the assay with MALME-3M melanoma is 78.9%; in the assay on MDA-MB-231 breast it was 45%; in the assay with RXF 393 renal, 47.3%; in the assay with SF-268 CNS, 50.4%; with SF-295 CNS, 96.1%; in the assay on SF-539 CNS it was 76.4%. The growth in the assay with UACC-257 melanoma is 72.6%; with M14 melanoma, 74.9%.

With `CN1CCN(Cc2ccc(NC(=O)c3cncc(C#Cc4c(N)ncc5ccc(C#N)cc45)c3)cc2C(F)(F)F)CC1`, the growth is 47% in the assay on NCI-H23 lung; 3.8% (active) with NCI-H226 lung; -29.2% (active) in the assay on NCI-H322M lung; 58.4% with HOP-62 NSCLC; -73.8% (active) with NCI-H460 lung; 13.9% in the assay with HOP-92 NSCLC. For the same compound, the growth with NCI-H522 lung was -53.7% (active); in the assay with A549/ATCC NSCLC, -65.6% (active); in the assay with 786-0 renal, -59.6% (active); with COLO 205 colon, 21.2%; with DU-145 prostate, -60.2% (active); in the assay on K-562 leukemia, -39.3% (active). For the same compound, the growth in the assay on MALME-3M melanoma is -81.9% (active); in the assay on MDA-MB-231 breast, -82% (active); in the assay with RXF 393 renal it was -76.6% (active); in the assay on SF-268 CNS, -43.3% (active); in the assay with SF-295 CNS it was 85.9%; with SF-539 CNS, 39.7%. For the same compound, the growth in the assay with UACC-257 melanoma is 68.7%; in the assay on M14 melanoma, -45.5% (active).
